# Experimental data published in PubChem BioAssay.
# The source made the active and inactive calls. Unless noted, no rule for the calls is given here.
# How the values were obtained:
# [1] = A549 cell viability effects, profiling panel, calcein-AM fluorescence, 48 h, basal (AID 1162); conditions: higher = more signal; also: test concentration not given here
# [2] = adipocyte viability effects, profiling panel, cell-based, 3T3-L1 adipocytes, calcein-AM fluorescence, 48 h, basal (AID 1163); conditions: 3T3-L1 adipocytes viability, higher = more signal; also: test concentration not given here
# [3] = HepG2 cell viability effects, profiling panel, calcein-AM fluorescence, 48 h, basal (AID 1164); conditions: higher = more signal; also: test concentration not given here
# [4] = MM1S cell viability effects, profiling panel, calcein-AM fluorescence, 48 h, basal (AID 1165); conditions: higher = more signal;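 also: viability of MM1S multiple myeloma cells under basal unstimulated conditions; test concentration not given here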
# [5] = basal RPMI8226 viability, no added stimulus, profiling panel, cell-based, calcein-AM fluorescence, 48 h, PK04 Diversity Set (AID 1166); conditions: RPMI8226 myeloma viability, higher = more signal;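 also: cells grown under basal conditions without added stimulus; test concentration not given here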
# [6] = basal HepG2 mitochondrial membrane potential changes, profiling panel, cell-based, JC-1 fluorescence, 24 h, 100 nL compound (AID 1167); conditions: higher = more signal; also: test concentration not given here
# [7] = basal 3T3-L1 adipocyte mitochondrial potential changes, profiling panel, cell-based, JC-1 fluorescence, 3T3-L1 adipocytes, 24 h, 100 nL compound (AID 1168); conditions: JC-1 mitochondrial fluorescence, higher = more signal, called active from +8 up or from −8 down; also: test concentration not given here
# [8] = basal RPMI8226 mitochondrial membrane potential changes, profiling panel, cell-based, JC-1 fluorescence, 24 h, 100 nL compound (AID 1169); conditions: RPMI8226 myeloma, JC-1 mitochondrial potential fluorescence, higher = more signal; also: test concentration not given here
# [9] = basal MM1S mitochondrial membrane potential changes, profiling panel, cell-based, JC-1 fluorescence, 24 h, 100 nL compound (AID 1170); conditions: higher = more signal; also: test concentration not given here
# [10] = A549 lung cancer cell viability effects, profiling panel, resazurin fluorescence, 24 h, PK04 Diversity Set (AID 1171); conditions: higher = more signal, called active from +8 up or from −8 down; also: test concentration not given here
# [11] = HepG2 liver cancer cell viability effects, profiling panel, resazurin fluorescence, 24 h, PK04 Diversity Set (AID 1172); conditions: higher = more signal; also: test concentration not given here
# [12] = basal S. cerevisiae growth modulation, no modifier, primary screen, OD600, strain BY4716, 24 h, basal condition (AID 1173); conditions: OD600, 24 h, higher = more signal, called active from +8 up or from −8 down
# [13] = MM1S myeloma cell viability, profiling panel, resazurin fluorescence, basal, 24 h, PK04 Diversity Set (AID 1174); conditions: higher = more signal, called active from +8 up or from −8 down;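 also: MM1S multiple myeloma cell line; test concentration not given here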
# [14] = target: Dihydroorotate dehydrogenase (quinone), mitochondrial (Plasmodium falciparum (isolate 3D7)) (UniProt Q08210); experiment: PfDHODH enzyme inhibitors, primary screen, biochemical, C-terminal His tag, absorbance 600 nm (AID 1175); conditions: DCIP absorbance 600 nm, higher = more signal, called active from +8 up or from −8 down;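 also: recombinant parasite enzyme with a five histidine tag at its C terminus; test concentration not given here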
# Sequence of Dihydroorotate dehydrogenase (quinone), mitochondrial (Plasmodium falciparum (isolate 3D7)) (Q08210 whole entry, looked up): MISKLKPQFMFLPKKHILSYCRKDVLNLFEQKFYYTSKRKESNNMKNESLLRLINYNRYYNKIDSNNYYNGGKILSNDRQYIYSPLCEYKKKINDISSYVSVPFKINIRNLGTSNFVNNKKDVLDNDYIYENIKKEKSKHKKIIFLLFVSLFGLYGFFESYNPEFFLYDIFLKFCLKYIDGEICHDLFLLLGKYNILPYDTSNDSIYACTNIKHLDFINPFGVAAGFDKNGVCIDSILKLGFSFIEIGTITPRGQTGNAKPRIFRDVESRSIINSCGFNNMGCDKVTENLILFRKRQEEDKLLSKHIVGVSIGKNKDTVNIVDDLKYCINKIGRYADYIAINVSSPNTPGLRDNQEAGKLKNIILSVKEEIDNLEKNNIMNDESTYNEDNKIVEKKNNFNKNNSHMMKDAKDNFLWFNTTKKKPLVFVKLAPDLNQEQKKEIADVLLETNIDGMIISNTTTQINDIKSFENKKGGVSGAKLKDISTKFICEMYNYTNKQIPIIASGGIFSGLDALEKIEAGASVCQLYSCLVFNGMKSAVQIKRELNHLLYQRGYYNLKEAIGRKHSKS
# [15] = P. aeruginosa biofilm formation inhibitors, primary screen, strain PAO1, LB-PBS medium, absorbance 600 nm (AID 1176); also: test concentration not given here; conditions: P. aeruginosa PAO1 growth/biofilm, A600, 12 h; higher = more signal
# [16] = S. cerevisiae RM11-1a growth modifiers, primary screen, strain RM11-1a, OD600, basal, 24 h (AID 1177); conditions: OD600, 24 h, higher = more signal, called active from +8 up or from −8 down;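 also: cultures grown under basal conditions with no added stressor; test concentration not given here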
# [17] = E. coli acrAB mutant growth effects, primary screen, E. coli filamentation inducers, strain DRC39, OD650, 24 h (AID 1178); conditions: higher = more signal, called active from +8 up or from −8 down;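 also: growth measured as culture turbidity by optical density at 650 nm; test concentration not given here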
# [18] = E. coli acrAB mutant growth effects, primary screen, E. coli filamentation inducers, strain DRC39, OD650, 48 h (AID 1179);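 also: screen aims at cell division blockers that make cells filament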; conditions: E. coli DRC39 delta-acrAB growth, higher = more signal, called active from +8 up or from −8 down
# [19] = RPMI8226 myeloma cell viability, profiling panel, resazurin fluorescence, basal, 24 h, PK04 Diversity Set (AID 1180); conditions: higher = more signal;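 also: RPMI8826 multiple myeloma cell line at 5000 cells per well; test concentration not given here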
# [20] = target: E3 ubiquitin-protein ligase XIAP (Homo sapiens) (UniProt P98170); experiment: XIAP binders, primary screen, biophysical, small-molecule microarray, fluorescence 635 nm (AID 1181); conditions: small-molecule microarray binding, higher = more signal;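 also: score merges 667 nm emission and signal to noise over triplicate slides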
# Sequence of E3 ubiquitin-protein ligase XIAP (Homo sapiens) (P98170 whole entry, looked up): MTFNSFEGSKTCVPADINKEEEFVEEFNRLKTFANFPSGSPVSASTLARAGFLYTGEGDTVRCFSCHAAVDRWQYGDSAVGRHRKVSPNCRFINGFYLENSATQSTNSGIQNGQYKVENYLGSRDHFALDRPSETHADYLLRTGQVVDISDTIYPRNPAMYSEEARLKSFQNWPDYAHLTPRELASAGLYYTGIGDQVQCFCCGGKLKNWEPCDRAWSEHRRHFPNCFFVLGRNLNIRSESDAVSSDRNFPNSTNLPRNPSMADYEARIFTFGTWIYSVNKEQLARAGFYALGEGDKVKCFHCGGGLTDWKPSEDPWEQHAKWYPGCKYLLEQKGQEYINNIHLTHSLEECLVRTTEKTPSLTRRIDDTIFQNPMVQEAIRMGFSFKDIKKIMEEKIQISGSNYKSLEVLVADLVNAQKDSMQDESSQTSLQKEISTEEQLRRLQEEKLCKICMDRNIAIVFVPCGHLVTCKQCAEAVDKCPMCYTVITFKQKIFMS
SMILES,z-score [1],z-score [2],z-score [3],z-score [4],z-score [5],z-score [6],z-score [7],z-score [8],z-score [9],z-score [10],z-score [11],z-score [12],z-score [13],composite z-score [14],z-score [15],z-score [16],z-score [17],z-score [18],z-score [19],composite z-score [20]
COCCOC(=O)N1C(=O)[C@@]2(c3cc(C#Cc4ccc(OC)cc4)ccc31)[C@H](C(=O)N1CCc3cc(OC)c(OC)cc3C1)[C@H]1C(=O)O[C@H](c3ccccc3)[C@H](c3ccccc3)N1[C@@H]2c1ccc(O)cc1,-0.0326,0.376,0.97,0.175,-0.393,-0.177,0.302 (inactive),-0.185,0.516,0.361 (inactive),-0.0637,1.12 (inactive),-0.108 (inactive),0.751 (inactive),0.858 (inactive),2.08 (inactive),-0.145 (inactive),0.26 (inactive),0.0506,0.202
CC(C)(C)OC(=O)CC[C@]1(C(=O)N2CCCCC2)N=C(c2ccc(OCCCO)cc2)O[C@H]1c1ccccc1CN=[N+]=[N-],1.1,0.876,1.58,-2.99,-2.01,2.46,0.67 (inactive),-0.983,0.358,-1.35 (inactive),-0.725,-0.451 (inactive),0.0183 (inactive),-0.625 (inactive),0.618 (inactive),-0.391 (inactive),2.41 (inactive),2.39 (inactive),-0.357,0.0346
O=c1c2ccc(Br)cc2nc(-c2ccccc2)n1Cc1cccc(O)c1,-0.277,1.02,0.196,-0.115,0.195,-0.0225,-0.525 (inactive),0.385,-0.258,0.0972 (inactive),-0.187,-2.04 (inactive),-1.1 (inactive),0.515 (inactive),0.186 (inactive),0.159 (inactive),0.362 (inactive),0.39 (inactive),-0.0974,-0.151
Cc1ccc(S[C@]2(C(=O)NCCN3CCOCC3)CC(=O)N(C3Cc4ccccc4C3)[C@@H]2c2ccc(CO)cc2)cc1,-0.215,-0.143,-0.619,-0.0655,0.0047,0.699,0.242 (inactive),0.794,-0.0188,0.665 (inactive),-0.211,0.884 (inactive),-0.209 (inactive),0.408 (inactive),0.0435 (inactive),0.948 (inactive),0.435 (inactive),0.337 (inactive),-0.109,-0.0282
COC(=O)[C@@]1(Cc2ccc(OC)cc2)[C@H]2c3cc(C(=O)N(C)C)n(Cc4cc(F)c(F)c(F)c4)c3C[C@H]2CN1C(=O)c1ccccc1,-1.81,0.745,-0.909,-1.59,-2.93,3.22,-0.149 (inactive),-0.863,-0.971,-1.48 (inactive),-1.07,1.83 (inactive),-2.61 (inactive),-2.65 (inactive),4.06 (inactive),0.726 (inactive),-0.337 (inactive),-0.622 (inactive),-2.32,0.0957
COC(=O)C(CC#Cc1ccc2c(c1)[C@]1(C(=O)N2)[C@H](c2ccc(O)cc2)N2[C@H](c3ccccc3)[C@H](c3ccccc3)OC(=O)[C@H]2[C@@H]1C(=O)O)C(=O)OC,0.391,-0.987,0.0171,0.226,-0.892,-0.141,-0.687 (inactive),0.491,0.412,-0.279 (inactive),0.464,0.338 (inactive),-0.134 (inactive),-1.59 (inactive),0.875 (inactive),-0.316 (inactive),-0.0388 (inactive),-0.286 (inactive),-0.0316,-0.374
C=C(COC)/C(=C/C[C@@H](OC(=O)c1ccncc1)c1cccc(OCCO)c1)c1cc(C(=O)OC)ccc1OC,-0.637,-0.628,-1.45,-2.22,-2.37,1.37,-0.109 (inactive),-0.574,-1.26,-1.8 (inactive),-0.114,-18.2 (active),-0.477 (inactive),-7.37 (inactive),0.236 (inactive),-22.1 (active),0.802 (inactive),0.488 (inactive),0.0987,0.201
C=C(COC)C(=O)CC[C@H](OC(=O)c1ccccc1-c1ccccc1C(=O)O)c1ccc(CO)o1,-0.643,-0.398,-0.985,0.232,-0.0416,-1.01,-0.345 (inactive),0.12,0.433,-0.256 (inactive),-0.45,0.624 (inactive),-0.176 (inactive),-1.39 (inactive),1.85 (inactive),0.89 (inactive),-0.573 (inactive),-0.399 (inactive),-0.178,0.0402
CCCN1C(=O)[C@@H]2Cc3c([nH]c4ccccc34)[C@@H](c3cccc(O)c3)N2C1=O,-0.362,0.407,-1.81,0.342,-0.178,-1.45,0.137 (inactive),-0.137,-0.211,0.264 (inactive),0.944,0.852 (inactive),0.327 (inactive),-0.931 (inactive),0.764 (inactive),0.0696 (inactive),0.19 (inactive),0.0246 (inactive),0.0074,-0.313
